Values joined by “and” are separate entries in the source; they are usually repeats but may differ in a detail not shown here. Identical values can stand only once.
Test: small-molecule binders of probe aInhba, primary screen, biochemical, small-molecule microarray, 635/667 nm fluorescence (AID 1148);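 further: score merges 667nm spot fluorescence with signal-to-noise for antibody binding to printed compounds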
Details: higher = more signal

Row | SMILES | composite z-score
1 | CC(CO)N1C(=O)[C@@H]2C3C(=O)OCCC=C[C@H]3OC23C=CCN(c2ccc(Cl)cc2)C(=O)[C@@H]13 (stereo partly specified) | -0.111 and 0.0541
2 | CCOC(=O)NN=C1C[C@@H](O)[C@@H](O)[C@@H]2[C@@H]3C(=O)N(Cc4ccc5c(c4)OCO5)C(=O)[C@@H]3CC[C@@H]12 | -0.179
3 | C=CCN(C(=O)C(c1cccs1)N(C(=O)/C=C\C(=O)O)c1ccc(CCO)cc1)C(C)(C)C (stereo unspecified) | -0.154 and -0.227
4 | C=CCN(C(=O)C(c1cccs1)N(C(=O)/C=C\C(=O)O)c1c(Cl)cccc1CO)C(C)(C)C (stereo unspecified) | -0.341 and -0.164
5 | C=CCN(CCCCC)C(=O)C1N(c2c(Cl)cccc2CO)C(=O)C2C(C(=O)O)C3C=CC21O3 (stereo unspecified) | -0.258 and -0.152
6 | C=CCN(CCCC)C(=O)C(c1cccs1)N(CCOCCO)C(=O)/C=C\C(=O)O (stereo unspecified) | -0.0313 and -0.0791
7 | CCCCCN1CC=CC23O[C@@H]4C=CCCOC(=O)C4[C@H]2C(=O)N(C(C)CO)[C@@H]3C1=O (stereo partly specified) | -0.837 and -0.0933
8 | COC(=O)[C@H](C)NC(=O)CCC1CC(OC(=O)NCCc2ccc(F)cc2)CC2(CCCC(COC(=O)NCCCN3CCCC3=O)O2)O1 (stereo partly specified) | 0.117
9 | COC(=O)C1=C(C)N(Cc2ccccc2)C2=C(C(C)=O)C[C@@](O)(C(=O)OC)C(=O)N2[C@@H]1c1ccccc1 | 0.0212 and -0.0136
10 | C=CCN(CCCCC)C(=O)C(c1cccs1)N(C(=O)/C=C\C(=O)O)c1c(Cl)cccc1CO (stereo unspecified) | -0.202 and -0.233
11 | CC(C)CON=C1C[C@@H](O)[C@@H](O)[C@@H]2[C@@H]3C(=O)N(c4cccc(Oc5ccccc5)c4)C(=O)[C@@H]3CC[C@H]12 | -0.102
12 | C=CCN(C(=O)C(c1cccs1)N(C(=O)/C=C\C(=O)O)C(C)(C)CO)c1ccc(OC)cc1 (stereo unspecified) | -0.061 and -0.0371
13 | CCCNC(=O)OC[C@H]1O[C@H](CCON=C(C)CCN2CCc3nc(-c4ccccc4)c(-c4ccccc4)cc3C2)C=C[C@@H]1Oc1ccc(OC)cc1 | -0.152
14 | C=CC[C@@H](O)c1ccc(O)c(F)c1 | -0.327 and -0.157
15 | C=CCN(Cc1ccccc1)C(=O)C(c1cccs1)N(C(=O)/C=C\C(=O)O)c1c(Cl)cccc1CO (stereo unspecified) | -0.154 and -0.176
16 | CC(C)[Si]1(C(C)C)OCc2cc(CCCc3cc4c(c(CCc5ccccc5)n3)[Si](C(C)C)(C(C)C)OC4)nc(CCc3ccccc3)c21 | -0.0791 and 0.0442

Row | SMILES | composite z-score
17 | COC(=O)[C@@]1(Cc2ccc(F)cc2)[C@H]2c3cc(C(=O)N4CCCC4)n(Cc4c(CO)[nH]cc(C)c4=O)c3C[C@H]2CN1C(=O)c1ccccc1 | 1.24 and 0.131
18 | C=CCN(C(=O)C1N(c2ccc(CCO)cc2)C(=O)C2C(C(=O)O)C3C=CC21O3)c1ccc(OC)cc1 (stereo unspecified) | -0.0066 and -0.311
19 | C=CCN(C(=O)C1N(CCOCCO)C(=O)C2C(C(=O)O)C3C=CC21O3)C(C)(C)C (stereo unspecified) | -0.179 and -0.319
20 | CCOC(=O)c1ccc(NC(=O)O[C@H]2[C@H](OC(=O)Nc3ccccc3)[C@H](OC(=O)Nc3ccccc3)[C@@H](OC)O[C@@H]2CO)cc1 | 0.189 and 0.232
21 | CC(C)=NOCc1ccc(-c2cn([C@@H]3COC[C@H]3O)nn2)cc1 | -0.128
22 | C[C@@H]1CC[C@H]2C(=O)O[C@H](CN=[N+]=[N-])CN2[C@H]1c1ccc(Br)cc1 | 0.0232 and -0.154
23 | C=CCN1C(=O)[C@]2(O[C@H](CCn3cc(CCO)nn3)[C@@H]([Si](C)(C)c3ccc(OC)cc3)[C@@H]2C)c2cc(N3C(=O)c4cccc5cccc3c45)ccc21 | -0.0719 and -0.0986
24 | CC(CO)N1C(=O)[C@@H]2C3C(=O)OCCC=C[C@H]3OC23C=CCN(Cc2ccccc2)C(=O)[C@@H]13 (stereo partly specified) | -0.128 and -0.0762
25 | C=CCN(C(=O)C1N(c2c(Cl)cccc2CO)C(=O)C2C(C(=O)O)C3C=CC21O3)C(C)(C)C (stereo unspecified) | -0.702 and -0.213
26 | O=C1C[C@]2(c3ccc([N+](=O)[O-])cc3)C(=O)N(Cc3ccccc3)c3cc(CO)ccc3[C@H]2N1C1CCCCC1 | -0.249 and 0.163
27 | C[C@@H](ON=C1[C@H]2CCn3c(=O)n(-c4ccccc4)c(=O)n3[C@H]2[C@H](O)[C@@H]2O[C@H]12)c1cn([C@H](CO)Cc2ccccc2)nn1 | -0.0313
28 | C=CCN(CCCC)C(=O)C1N(C(C)(C)CO)C(=O)C2C(C(=O)O)C3C=CC21O3 (stereo unspecified) | -0.208 and -0.157
29 | COC(=O)[C@@]1(Cc2ccccc2)[C@H]2c3cc(C(=O)N(C)C)n(C[C@H](O)CO)c3C[C@H]2CN1C(=O)c1ccccc1 | -0.0817 and 0.223
30 | C[C@@H]1CN2[C@@H](CC[C@@H](C)[C@@H]2c2ccc(Br)cc2)C(=O)O1 | -0.193 and 0.0506
31 | COC(=O)C1=C(C)N(Cc2ccccc2)[C@]23O[C@](C(=O)OC)(C(=O)N2[C@@H]1c1ccccc1)[C@@H](C(=O)OC)[C@H]3C(=O)OC | -0.188 and -0.218
